Measured values as given in PMC4336329 (PLoS ONE, 2015).
Among all 310,000 compounds or so, about 14,000 (4.5%) showed an effect of 50% or more. The effect is printed as a negative number. For the sample, strong results were picked, then their nearest neighbours and some compounds at random.

Target: human ether-à-go-go-related gene (hERG) potassium channel (human, UniProt Q12809)
Experiment: primary screen, population patch clamp on CHO cells stably expressing hERG; higher = less effect of the substance
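Further: peak tail current of the secondary pulse compared with the same well before compound.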

human ether-à-go-go-related gene (hERG) potassium channel, sequence (Q12809 whole entry, looked up): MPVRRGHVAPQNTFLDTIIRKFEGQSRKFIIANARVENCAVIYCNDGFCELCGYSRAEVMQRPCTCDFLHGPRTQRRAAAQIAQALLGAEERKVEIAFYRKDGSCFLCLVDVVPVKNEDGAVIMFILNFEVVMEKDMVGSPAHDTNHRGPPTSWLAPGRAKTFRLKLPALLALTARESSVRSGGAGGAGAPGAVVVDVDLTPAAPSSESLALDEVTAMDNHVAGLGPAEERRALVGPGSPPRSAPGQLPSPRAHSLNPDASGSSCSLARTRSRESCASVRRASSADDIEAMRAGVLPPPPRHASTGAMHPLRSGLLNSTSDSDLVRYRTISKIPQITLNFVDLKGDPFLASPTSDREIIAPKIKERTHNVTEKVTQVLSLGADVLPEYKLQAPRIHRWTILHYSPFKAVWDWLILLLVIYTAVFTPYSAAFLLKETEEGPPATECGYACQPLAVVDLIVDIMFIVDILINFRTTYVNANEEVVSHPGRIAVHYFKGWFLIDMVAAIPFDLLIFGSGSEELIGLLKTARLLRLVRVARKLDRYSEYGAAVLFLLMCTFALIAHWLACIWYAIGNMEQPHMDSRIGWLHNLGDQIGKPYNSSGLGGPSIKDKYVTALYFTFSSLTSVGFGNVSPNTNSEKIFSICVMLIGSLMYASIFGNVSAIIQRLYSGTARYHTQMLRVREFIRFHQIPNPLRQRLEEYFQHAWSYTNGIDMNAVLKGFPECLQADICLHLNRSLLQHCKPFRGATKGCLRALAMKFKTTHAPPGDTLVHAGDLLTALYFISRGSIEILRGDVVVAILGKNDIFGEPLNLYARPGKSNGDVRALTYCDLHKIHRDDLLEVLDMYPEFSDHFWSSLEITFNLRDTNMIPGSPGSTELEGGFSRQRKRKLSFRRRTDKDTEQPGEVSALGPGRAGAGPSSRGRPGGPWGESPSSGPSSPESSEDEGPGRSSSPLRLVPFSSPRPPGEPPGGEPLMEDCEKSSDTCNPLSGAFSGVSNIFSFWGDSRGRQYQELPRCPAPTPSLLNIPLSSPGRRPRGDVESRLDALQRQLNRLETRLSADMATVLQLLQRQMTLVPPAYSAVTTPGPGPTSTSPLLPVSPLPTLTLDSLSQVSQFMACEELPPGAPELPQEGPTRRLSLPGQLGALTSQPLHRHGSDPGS

| SMILES | hERG current change (%, negative = inhibition) at 10uM |
| --- | --- |
| CC(C)OCCCN(CC(O)c1ccccc1)CC(O)c1ccccc1.O=C(O)C(=O)O (stereo not drawn) | -10.1% |
| CCOC(=O)N1CCC(N2Cc3cccc(C(=O)NCc4ccc(OC)cc4)c3C2=O)CC1 | -40% |
| CC(C)(C)NCC(O)COc1ccccc1C(=O)CCc1ccccc1.Cl (stereo not drawn) | -69.9% |
| COc1cccc2c(N/N=C/c3ccco3)cc(C)nc12 | -5.81% |
| CCNC(=O)COC(=O)c1[nH]c(C)c(C(=O)OC)c1C | 8.24% |
| CC(=O)N1CCN(Cc2nc3cc(NC(=O)c4ccccc4Cl)ccc3n2C)CC1 | -20.8% |
| Nc1nnnn1CC(=O)OCc1cccc(Br)c1 | -13.8% |
| COc1cccc(C(=O)NNC(=O)C2CCCO2)c1 (stereo not drawn) | 15.3% |
| COC(C(=O)Nc1ccnn1C1CCN(Cc2nccs2)CC1)c1ccccc1 (stereo not drawn) | 0.847% |
| Cc1cccc(N/N=C/c2ccc(C)s2)c1 | 19.7% |
| O=C(C[n+]1ccc(C(=O)NCc2ccccc2)cc1)c1ccc2c(c1)OCCO2.[Br-] | 12.9% |
| Cc1cc(C(=O)Nc2ccc(C)c(S(=O)(=O)N3CCOCC3)c2)c(C)o1 | -6.59% |
| O=C(NC1CCCCC1)C(c1cccs1)N(Cc1cccs1)C(=O)c1cccs1 (stereo not drawn) | -12.2% |
| Cc1cc(Cl)ccc1NC(=S)N(CCCN1CCOCC1)Cc1cccs1 | -32.2% |
| CCc1ccc(NC(=O)CCS(=O)(=O)c2ccc(Cl)cc2)cc1 | 6.96% |
| CCCCN1C(=O)C(NC(=O)C2CC2)(C(F)(F)F)C2=C1CC(C)(C)CC2=O (stereo not drawn) | 10.9% |
| Cc1ccc2c(cnn2C(=O)CCC(=O)NC2CCCC2)c1 | -10.3% |
| Cc1ccccc1C(=O)NNC(=O)/C=C\C(=O)O | -11.1% |
| O=C(NCc1ccc2c(c1)OCO2)c1nn(-c2ccccc2)c(=O)c2ccccc12 | -35.1% |
| CC1CC(C(F)(F)F)n2ncc(C(=O)O)c2N1 (stereo not drawn) | 11.5% |
| O=C(Nc1ccc(F)c(Cl)c1)c1ccccc1 | 0.672% |
| OC(CN1CCN(c2ccccc2)CC1)Cn1c2ccccc2c2ccccc21 (stereo not drawn) | 9.1% |

| SMILES | hERG current change (%, negative = inhibition) at 10uM |
| --- | --- |
| CN(Cc1ccccc1)S(=O)(=O)c1ccc(NS(=O)(=O)Cc2ccccc2)cc1 | 0.139% |
| CCOC(=O)C1(Cc2ccccc2)CCN(Cc2cn(CC(=O)OC)c3ccccc23)CC1 | -78.1% |
| O=C(Nc1ccc(-c2nc3ccccc3o2)cc1)c1ccc(N2C(=O)C3C4C=CC(C4)C3C2=O)cc1 (stereo not drawn) | 3.26% |
| CCCCN1C=CC(=C2C(=O)c3ccccc3C2=O)C=C1 | -1.69% |
| O=C(Nc1cccc(-n2cnnn2)c1)C1CCCN(Cc2cccc(C(F)(F)F)c2)C1 (stereo not drawn) | -59.8% |
| COc1cc2occc2c2oc(=O)ccc12 | 0.24% |
| NC(=O)c1ccc(SCC(=O)OCC(=O)NCC2CCCCC2)c([N+](=O)[O-])c1 | -5.21% |
| CC(C)(C)n1nnnc1C(c1cccnc1)N1CCN(c2cccc(C(F)(F)F)c2)CC1.Cl (stereo not drawn) | -53.3% |
| COc1ccc(C(=O)O)nc1C | 5.78% |
| CCCc1cc(=O)oc2cc(OCC(=O)N3C[C@H]4C[C@@H](C3)c3cccc(=O)n3C4)c(Cl)cc12 | -14.7% |
| CC(C)OC(=O)CSc1nnc(CNc2ccc(Cl)cc2)n1Cc1ccccc1 | -33% |
| COc1cccc(OC)c1OCCNCCO | 21.5% |
| O=C(NCc1ccccc1)/C(=C/c1ccccc1)NC(=O)c1ccco1 | -24.6% |
| CNC(=O)c1[nH]cnc1C(=O)N[C@@H](CC(C)C)C(=O)OCc1ccccc1 | -58.2% |
| CCC(=O)Oc1ccc(C(=O)Nc2ccccc2C(=O)NCC(C)C)cc1 | 15.6% |
| Cc1cc(N2CCN(c3ccccc3)CC2)nc(NCc2ccccc2)n1 | 4.25% |
| Cc1ccc(S(=O)(=O)N2CCN(S(=O)(=O)c3ccc(C)cc3)C2)cc1 | -24.9% |
| Cc1cc(C)n2nc(-c3sccc3-n3c(C)ccc3C)cc2n1 | 17.3% |
| Cc1ccccc1-n1c(SCC(=O)Nc2ccc3c(c2)OCO3)nnc1-c1ccccn1 | -65.3% |
| CC(C)(C)c1ccc(S(=O)(=O)Nc2ccc(C(=O)N3CCCC3)cc2)cc1 | -61.9% |
| COc1ccc(C(=O)Nc2nnc(C)s2)cc1S(=O)(=O)N1CCOCC1 | -14% |
| COc1ccc(CCN(C)C(=O)C2CCCN(Cc3ccc(OC)c(OC)c3)C2)cc1OC.O=C(O)C(=O)O (stereo not drawn) | -3.31% |

| SMILES | hERG current change (%, negative = inhibition) at 10uM |
| --- | --- |
| CC(C)(C)OC(=O)N1CCN(C(=O)c2[nH]cnc2C(=O)Nc2ccon2)CC1 | 9.6% |
| CCn1nc(C)c(CN2CCc3c([nH]c4ccccc34)C2c2ccc(F)c(OC)c2)c1C (stereo not drawn) | -48.2% |
| O=C(N/N=C/c1ccccc1OCc1ccccc1)c1cccs1 | 5.13% |
| O=C(Nn1c(COc2ccccc2)nc2ccccc2c1=O)C(Cl)(Cl)Cl | 9.26% |
| COc1ccccc1NC(=O)C1CCCN(S(=O)(=O)c2ccc(-n3cnnn3)cc2)C1 (stereo not drawn) | -46.8% |
| COc1ccccc1C(O)P(=O)(OCC(C)C)c1ccc(N(C)C)cc1 (stereo not drawn) | -0.204% |
| O=C(NCc1cccc(OC(F)(F)F)c1)C1CCC(=O)N(Cc2cccc(F)c2)C1 (stereo not drawn) | -50.1% |
| CCOC(=O)C1CSC(CC(=O)Nc2ccc(OCC)cc2)C(=O)N1 (stereo not drawn) | -5.69% |
| CC1(C)Cc2cccc(OCC(=O)N3CCN(c4ccccc4Cl)CC3)c2O1 | -64.3% |
| Fc1ccccc1NC(=S)N1CCN(C/C=C/c2ccccc2)CC1 | -23.4% |
| O=C1C=C(c2ccc3c(c2)OCO3)C[C@@H](c2ccc(Cl)cc2)C1 | 5.86% |
| O=C(COC(=O)CNC(=O)c1ccc(Br)o1)Nc1ccccc1OC(F)F | -51.6% |
| CCOc1ccc(CN2CCN(Cc3cccc4c3OCO4)CC2CCO)cc1 (stereo not drawn) | -77.4% |
| Cc1cc(C(=O)CN2CCC(C)CC2)c(C)n1-c1ccccc1F | -5.74% |
| Cc1csc(NC(=O)c2c(-c3c(F)cccc3Cl)noc2C)n1 | -10.9% |
| COCCn1c(C)cc(C(=O)CSc2ccc3ccccc3n2)c1C | -0.727% |
| C=CCCC(=O)Nc1nc(C)c(-c2csc(Nc3ccc(Cl)cc3)n2)s1 | 14.9% |
| CC(=O)c1cccc(NC(=O)/C(=C\c2cccnc2)NC(=O)c2ccco2)c1 | -10.6% |
| O=C(NCCCO)/C(=C/c1ccc(-c2cccc([N+](=O)[O-])c2)o1)NC(=O)c1ccccc1 | -31.5% |
| C=CCn1c(SC2CCOC2=O)nc2scc(C3CC3)c2c1=O (stereo not drawn) | -64.6% |
| CO/N=C/C=C1/N(C)c2ccccc2C1(C)C | 19.8% |
| Cc1ccc(-n2ncc3c(=O)n(CC(=O)NC4CCCC4)cnc32)cc1C | 5.66% |

| SMILES | hERG current change (%, negative = inhibition) at 10uM |
| --- | --- |
| C=CCn1c(SCC(=O)Nc2ccc(O)cc2)nc2sc(CC)cc2c1=O | -62.5% |
| COCCn1c(C)cc(/C=N/NC(=O)c2cc3ccccc3cc2O)c1C | 10.3% |
| Cc1ccc2nc(-c3ccc(NC(=O)CCS(=O)(=O)c4ccccc4)cc3)sc2c1 | 2.03% |
| CSc1ccccc1NC(=O)COc1ccc(Cl)cc1 | -17.5% |
| Cc1cc(N2CCN(c3ccc(C(F)(F)F)cc3[N+](=O)[O-])CC2)c2ccccc2n1 | -88.9% |
| COc1ccc(C(CNC(=O)c2cccc(NS(=O)(=O)c3ccc(Br)cc3)c2)N(C)C)cc1 (stereo not drawn) | -61.5% |
| C=C(C)C1Cc2c(C)nn(-c3ccccn3)c2C1 (stereo not drawn) | 11% |
| OC1CCC(Nc2ncnc3sccc23)CC1 (stereo not drawn) | 13.2% |
| O=C(NC(Cc1ccccc1)C(=O)O)/C(=C/c1ccc([N+](=O)[O-])cc1)NC(=O)c1ccco1 (stereo not drawn) | 12.6% |
| COCC(C)NC(=O)c1noc2c1CCc1cc(OC)ccc1-2 (stereo not drawn) | -25.9% |
| CC(C)CC(c1nnnn1Cc1ccccc1)N1CCN(C(=O)c2ccco2)CC1 (stereo not drawn) | -63.4% |
| CCC(C)N1C(=O)N(C)C2NC(=O)NC21 (stereo not drawn) | -2.9% |
| Cc1ccc(NS(=O)(=O)c2ccc3[nH]c(=O)[nH]c3c2)cc1 | 21% |
| COc1ccc(OC)c(NC(=O)Cn2cnc3c(cnn3-c3ccccc3)c2=O)c1 | -12.8% |
| CC(=O)Nc1sc2c(c1CN1CCN(c3ccccn3)CC1)CCCC2 | -55.3% |
| CC(=O)Nc1ccc(S(=O)(=O)NC(C)C(=O)NCCc2ccc(F)cc2)cc1 (stereo not drawn) | 11.3% |
| C/C(=N\Nc1nc2ccccc2[nH]1)c1cccs1 | -19.2% |
| Cl.O=C(CCN1CCN(C/C=C/c2ccccc2)CC1)Nc1ccccc1Cl | -76.4% |
| COc1cc(C)c(CNc2ccc(OC)c(OC)c2)cc1C | 7.7% |
| CCNC(=S)N1CCN(CCN=CC2=C(O)CC(C)(C)CC2=O)CC1 | -9.75% |
| O=C(C1CC1)N1CCCN(C(=O)C2CC2)CC1 | 16.3% |
